Reference: publication PMC12820563, “FoxP3 forms a head-to-head dimer in vivo and stabilizes its multimerization on adjacent microsatellites”
In all, about 16,000 sequences were measured (“rpm ratio (pull-down/input)”: median about 0.5, highest 2% from about 5.5 on). Many of the other results were omitted from the sample, so the highest values are more common in it than they were.

Each sequence was assayed against T1, MBP-FoxP3dN (Mus musculus, UniProt Q99JB6 188-423) (assay: PD-seq (MBP pull-down with sequencing); 20 mM Tris-HCl pH 7.5, 100 mM NaCl, 1.5 mM MgCl2, 0.4 uM protein, 0.1 uM dsDNA library, 30 min, room temperature, amylose pull-down; high values mean tight binding). Details: protein: recombinant; tags: His6-MBP; chain copies: 2; dsDNA, one strand shown.
T1 sequence: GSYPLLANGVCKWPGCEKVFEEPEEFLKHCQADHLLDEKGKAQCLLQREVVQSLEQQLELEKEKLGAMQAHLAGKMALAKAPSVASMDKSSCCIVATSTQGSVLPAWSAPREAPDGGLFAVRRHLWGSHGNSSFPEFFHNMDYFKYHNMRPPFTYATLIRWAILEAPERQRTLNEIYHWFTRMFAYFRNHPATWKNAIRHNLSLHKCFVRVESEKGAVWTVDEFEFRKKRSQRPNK
In short: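 In Tris pH 7.5 buffer with NaCl and MgCl2, 0.4 µM His6-MBP-tagged mouse FoxP3 or FoxP1 fragment lacking the N-terminus, from E. coli, met 0.1 µM Klenow-filled double-stranded degenerate DNA library for 30 min at room temperature. Three washes on amylose resin followed capture of the complexes, then proteinase K release of DNA, PCR barcoding and Illumina sequencing. Binding is taken as pooled-replicate reads-per-million enrichment of pull-down relative to input.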

Sequence	binding signal
GATGATTGTTCTCCCAGCTGATGAATTATGCCATTCGAGTAAACAAATTTTCCTAATCTTTCTGTTCAAGCGCCATCTAC	5.9 RPM ratio (pull-down/input)
GATGATTGTTCTCCCAGCTGATGAATTTTCTGTGTCGAGTAAACAAATTTTCCTAATCTTTCTGTTCAAGCGCCATCTAC	0.415 RPM ratio (pull-down/input)
GATGATTGTTCTCCCAGCTGATGAATTGTCCTTTTCGAGTAAACAAATTTTCCTAATCTTTCTGTTCAAGCGCCATCTAC	0.39 RPM ratio (pull-down/input)
GATGATTGTTCTCCCAGCTGATGAATTAGTAGTTTCGAGTAAACAAATTTTCCTAATCTTTCTGTTCAAGCGCCATCTAC	1.93 RPM ratio (pull-down/input)
GATGATTGTTCTCCCAGCTGATGAATTGCTTATTTCGAGTAAACAAATTTTCCTAATCTTTCTGTTCAAGCGCCATCTAC	2.46 RPM ratio (pull-down/input)
GATGATTGTTCTCCCAGCTGATGAATTCTTTGCTTCGAGTAAACAAATTTTCCTAATCTTTCTGTTCAAGCGCCATCTAC	0.407 RPM ratio (pull-down/input)
GATGATTGTTCTCCCAGCTGATGAATTAGCTGGCTCGAGTAAACAAATTTTCCTAATCTTTCTGTTCAAGCGCCATCTAC	0.476 RPM ratio (pull-down/input)
GATGATTGTTCTCCCAGCTGATGAATTGGGCAGCTCGAGTAAACAAATTTTCCTAATCTTTCTGTTCAAGCGCCATCTAC	0.963 RPM ratio (pull-down/input)
GATGATTGTTCTCCCAGCTGATGAATTGTAAGTGTCGAGTAAACAAATTTTCCTAATCTTTCTGTTCAAGCGCCATCTAC	0.84 RPM ratio (pull-down/input)
GATGATTGTTCTCCCAGCTGATGAATTACTCTGCTCGAGTAAACAAATTTTCCTAATCTTTCTGTTCAAGCGCCATCTAC	0.3 RPM ratio (pull-down/input)
GATGATTGTTCTCCCAGCTGATGAATTAGTGTTGTCGAGTAAACAAATTTTCCTAATCTTTCTGTTCAAGCGCCATCTAC	3.93 RPM ratio (pull-down/input)
GATGATTGTTCTCCCAGCTGATGAATTAGCCTCCTCGAGTAAACAAATTTTCCTAATCTTTCTGTTCAAGCGCCATCTAC	1.57 RPM ratio (pull-down/input)
GATGATTGTTCTCCCAGCTGATGAATTAGTTGTGTCGAGTAAACAAATTTTCCTAATCTTTCTGTTCAAGCGCCATCTAC	6.21 RPM ratio (pull-down/input)
GATGATTGTTCTCCCAGCTGATGAATTAAAAATTTCGAGTAAACAAATTTTCCTAATCTTTCTGTTCAAGCGCCATCTAC	0.202 RPM ratio (pull-down/input)
GATGATTGTTCTCCCAGCTGATGAATTAAGTAGCTCGAGTAAACAAATTTTCCTAATCTTTCTGTTCAAGCGCCATCTAC	0.874 RPM ratio (pull-down/input)
GATGATTGTTCTCCCAGCTGATGAATTCTATTTGTCGAGTAAACAAATTTTCCTAATCTTTCTGTTCAAGCGCCATCTAC	5.87 RPM ratio (pull-down/input)
GATGATTGTTCTCCCAGCTGATGAATTATTCAGATCGAGTAAACAAATTTTCCTAATCTTTCTGTTCAAGCGCCATCTAC	0.24 RPM ratio (pull-down/input)
GATGATTGTTCTCCCAGCTGATGAATTTCTATGCTCGAGTAAACAAATTTTCCTAATCTTTCTGTTCAAGCGCCATCTAC	0.385 RPM ratio (pull-down/input)

Sequence	binding signal
GATGATTGTTCTCCCAGCTGATGAATTCTATTTATCGAGTAAACAAATTTTCCTAATCTTTCTGTTCAAGCGCCATCTAC	6.6 RPM ratio (pull-down/input)
GATGATTGTTCTCCCAGCTGATGAATTGTAAACATCGAGTAAACAAATTTTCCTAATCTTTCTGTTCAAGCGCCATCTAC	5.2 RPM ratio (pull-down/input)
GATGATTGTTCTCCCAGCTGATGAATTCCGCAGATCGAGTAAACAAATTTTCCTAATCTTTCTGTTCAAGCGCCATCTAC	0.352 RPM ratio (pull-down/input)
GATGATTGTTCTCCCAGCTGATGAATTCACCTTATCGAGTAAACAAATTTTCCTAATCTTTCTGTTCAAGCGCCATCTAC	0.363 RPM ratio (pull-down/input)
GATGATTGTTCTCCCAGCTGATGAATTACGTGGGTCGAGTAAACAAATTTTCCTAATCTTTCTGTTCAAGCGCCATCTAC	0.527 RPM ratio (pull-down/input)
GATGATTGTTCTCCCAGCTGATGAATTTCGGTGCTCGAGTAAACAAATTTTCCTAATCTTTCTGTTCAAGCGCCATCTAC	0.541 RPM ratio (pull-down/input)
GATGATTGTTCTCCCAGCTGATGAATTTATTTGATCGAGTAAACAAATTTTCCTAATCTTTCTGTTCAAGCGCCATCTAC	2.62 RPM ratio (pull-down/input)
GATGATTGTTCTCCCAGCTGATGAATTGCCATCATCGAGTAAACAAATTTTCCTAATCTTTCTGTTCAAGCGCCATCTAC	1.56 RPM ratio (pull-down/input)
GATGATTGTTCTCCCAGCTGATGAATTGCCTGTGTCGAGTAAACAAATTTTCCTAATCTTTCTGTTCAAGCGCCATCTAC	0.881 RPM ratio (pull-down/input)
GATGATTGTTCTCCCAGCTGATGAATTTCCCTTCTCGAGTAAACAAATTTTCCTAATCTTTCTGTTCAAGCGCCATCTAC	0.295 RPM ratio (pull-down/input)
GATGATTGTTCTCCCAGCTGATGAATTTCATACATCGAGTAAACAAATTTTCCTAATCTTTCTGTTCAAGCGCCATCTAC	0.449 RPM ratio (pull-down/input)
GATGATTGTTCTCCCAGCTGATGAATTGTGCGTTTCGAGTAAACAAATTTTCCTAATCTTTCTGTTCAAGCGCCATCTAC	5.5 RPM ratio (pull-down/input)
GATGATTGTTCTCCCAGCTGATGAATTGGTACGCTCGAGTAAACAAATTTTCCTAATCTTTCTGTTCAAGCGCCATCTAC	0.466 RPM ratio (pull-down/input)
GATGATTGTTCTCCCAGCTGATGAATTTCATCTGTCGAGTAAACAAATTTTCCTAATCTTTCTGTTCAAGCGCCATCTAC	0.411 RPM ratio (pull-down/input)
GATGATTGTTCTCCCAGCTGATGAATTCAGCAAATCGAGTAAACAAATTTTCCTAATCTTTCTGTTCAAGCGCCATCTAC	0.539 RPM ratio (pull-down/input)
GATGATTGTTCTCCCAGCTGATGAATTGGCATCCTCGAGTAAACAAATTTTCCTAATCTTTCTGTTCAAGCGCCATCTAC	4.28 RPM ratio (pull-down/input)
GATGATTGTTCTCCCAGCTGATGAATTGCTGATGTCGAGTAAACAAATTTTCCTAATCTTTCTGTTCAAGCGCCATCTAC	0.843 RPM ratio (pull-down/input)
GATGATTGTTCTCCCAGCTGATGAATTGAGACTATCGAGTAAACAAATTTTCCTAATCTTTCTGTTCAAGCGCCATCTAC	0.692 RPM ratio (pull-down/input)
